Compound activity deposited in PubChem by National Center for Advancing Translational Sciences (NCATS).
This is a sample that favours compounds with a hit; in the whole collection about 8.1% have one here.
ClpP mod: qHTS Assay for Activators of ClpP. ATP-dependent Clp protease proteolytic subunit (Bacillus subtilis (strain 168)), P80244. purified B. subtilis ClpP, FRET peptide cleavage, 20 min. Potency, µM (doses to about 57.5 µM), without a hit: top-dose activity change, negative = active. 340,000 tested, 1.9% active. AID 651965, 2013; active = well fitted falling curve with a large enough effect; inconclusive = small, poorly fitted or top-dose-only effect; inactive = no such curve, though single readings can be large or run the other way; also: the source files actives as falling curves though it sought activators and does not explain the sign; nearly all actives have a fitted effect of over 65% in size
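ClpP 10 microg/mL final, pH 8 Tris/KCl buffer with BSA, glycerol, Tween-20; compound pinned in; FRET-FV substrate; RT 20 min; Ex320/Em430; ΔFRET vs ADEP 5.8 microM, DMSO, no enzyme.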
Epigenetic reg: regulators of epigenetic silencing causing reporter derepression in mouse cells | murine LDR cells, GFP reporter derepression, 30 h | Potency, µM (titrated, usually from 53.9 µM), without a hit: at the top dose GFP activation, usual class: activators | 280,000 tested, 0.2% active; also: % of control where 0% means no effect; nearly all actives have a fitted effect of over 60% in size
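GFP-positive cell count by laser-scanning cytometry (objects 20–120 um) after 30 h, 37 C compound exposure of murine LDR cells; reporter is CMV-GFP integrated at a silenced locus, inducible by HDAC or DNMT inhibitors.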
Sfp PPTase inh: inhibitors of Bacillus subtilis Sfp phosphopantetheinyl transferase. Biochemical Sfp PPTase activity, qHTS. Potency, µM, without a hit: largest response in the series, negative = inhibition, actives largely listed as inhibitors. 310,000 tested, 3.5% active;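 also: the enzyme is Sfp with the accession as filed and its product quenches rhodamine fluorescence; 0% = enzyme reaction without inhibitor and -100% = no enzyme wells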
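Fluorescence-quenching assay: 15 nM Sfp-PPTase preincubated 15 min at room temperature with compound, then 5 uM rhodamine-CoA and 12.5 uM BHQ-2-labelled YbbR peptide added. Fluorescence (ex 525/em 598 nm) read at start and after 30 min; difference gives rate.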
Gal4-VP16 FLuc: counter-screen for ROR gamma inhibitors: Gal4-VP16 reporter. Drosophila S2 Gal4-VP16 UAS-luciferase, luminescence, 20 h. Potency, µM (doses to about 53.6 µM), inactives show top-dose activity, negative = inhibition, hits mostly inhibitors. 310,000 tested, 3.5% active;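 also: Gal4-VP16 expression switched on by copper sulfate through the metallothionein promoter; % is scaled to controls: 0 for no effect and ±100 for the full control effect; nearly all actives have a fitted effect of over 50% in size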
PINK1 modulator: modulators of PINK1 expression | PINK1 immunofluorescence, high-content cytometry, 24 h | Potency, µM (doses to about 76.6 µM), inactives show at the highest dose activation (PINK1 increase), most hits filed as activators | 410,000 tested, 0.2% active | AID 624263; active = well fitted activation curve with a large enough effect; inconclusive = small, poorly fitted or top-dose-only effect; cell line not stated here; also: % of control where 0% means no effect; nearly all actives have a fitted effect of over 65% in size
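Measures PINK1 amount and localization on or inside mitochondria by immunofluorescence. Stable cells get compounds at 5 concentrations for 24 hours before fixation and staining; CCCP controls included.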
RORg inh: blocks mouse ROR gamma transcriptional activity; P51450; Drosophila S2 Gal4-RORgamma UAS-luciferase reporter, 20 h; Potency, µM (titrated, usually from 53.6 µM), without a hit: top-dose activity change, negative = inhibition, actives largely listed as inhibitors; 310,000 tested, 5.4% active; also: % is scaled to controls: 0 for no effect and ±100 for the full control effect; nearly all actives have a fitted effect of over 60% in size
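Drosophila S2 cells stably expressing Gal4-DBD/mouse RORγ fusion under metallothionein promoter plus UAS-luciferase; compound 1 h, then 700 uM CuSO4 induction for 20 h at ambient temperature; inhibition read as reduced luminescence.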
* marks the source's active call; other numbers are inactive results; ? = inconclusive; · = not tested or not shown; ! = a repeat was not active; [ ] = dose if it differs, or a comment. Unless noted, calls follow the shape of the dose curve; as a rule, active = well fitted curve in the direction sought with a large enough effect; inconclusive = small, poorly fitted or top-dose-only effect, or another doubt; inactive = no such curve, though single readings can be large; an effect the other way counts as inactive or inconclusive. Potency is read from the fitted curve at half-maximal effect.

SMILES	ClpP mod	Epigenetic reg	Sfp PPTase inh	Gal4-VP16 FLuc	PINK1 modulator	RORg inh
CCOC(=O)c1c(C)n(-c2ccc(C)cc2)c2ccc(OCC(O)CNCCCO)cc12 (stereo not drawn)	·	12.1%	?	?	-0.4%	7.08µM*
CC1(c2ccc(Cl)cc2)NC(=S)N2C1NC(=S)N2c1ccccc1 (stereo not drawn)	·	1.1%	-9.8%	-0.7%	0.4%	-18.5%
CC(C)Cn1nnnc1S(=O)(=O)Cc1cccc(C#N)c1	·	-0.3%	9.8%	5.4%	·	-23.1%
Fc1ccc2c(c1)c1n[nH]c(=S)nc1n2CCc1ccccc1	-0.3%	·	4.2%	2.82µM*	0.2%	1.41µM*
N#C/C(=C\C1CC=CCC1)c1nc2ccccc2[nH]1 (stereo not drawn)	31.6µM*	0.8%	?	?	4.4%[38.3 µM]	?
O=C(/C=C/c1ccccc1)NC(=S)N1CCSCC1	·	0.1%	-12.4%	10µM*	-1.4%	7.94µM*
CC(=O)Nc1cccc(Oc2nc(-c3ccccn3)nc3ccccc23)c1	·	0.2%	1.9%	?	0.5%	5.62µM*
Cc1ccc(/C=N/NC(=O)c2nnn(-c3nonc3N)c2CSc2ccccc2)o1	·	·	-14.3%	11.2µM*	4.4%	7.08µM*
O=C(Nc1ccc(C(=O)O)cc1)/C(=C\c1ccco1)NC(=O)c1ccccc1Cl	·	·	10.9%	-6.9%	-1.3%	0.0%
CCOC(=O)c1c(NC(=O)/C=C/c2ccc(C(C)C)cc2)sc2c1CCC2	-2.2%	-1.6%	·	·	0.4%	·
C=CCNc1nc(N)c([N+](=O)[O-])c(Nc2ccccc2OC)n1	-1.2%	·	16.0%	-0.1%	0.3%	-17.1%
NS(=O)(=O)c1ccc(NC(=O)CSc2ccccn2)cc1	1.2%	1.0%	79.4µM*	-15.9%	29.2%[38.3 µM]	35.9%
CCN(Cc1ccccc1)S(=O)(=O)c1ccc(C(=O)Nc2nnc(C3CC3)o2)cc1	-3.0%	0.0%	5.6%	0.562µM*	-0.1%	0.0%
O=C(/C=C/c1ccc(O)cc1)c1ccccc1O	·	?	-43.5%	-1.7%	·	?
Cc1cccc(N(C(=O)CCC(=O)Nc2cc(C)on2)C(C(=O)NC2CCCC2)c2ccc(C)o2)c1 (stereo not drawn)	-3.3%	-5.8%	-7.1%	-6.4%	-2.0%	30.8%
CCOC(=O)c1c(C)oc2c1cc(NS(=O)(=O)c1ccc(C)cc1)c1ccccc12	0.2%	4.0%	·	·	7.5%	·
O=C1N=C(N2CCCCC2)SC1=C1CCCCC1	-3.6%	0.5%	-3.5%	3.5%	-2.0%	2.1%
CC(=O)c1ccc(NC(=O)/C(=C\c2ccco2)NC(=O)c2ccco2)cc1	-3.1%	·	-9.1%	12.0%	0.1%	-1.6%
Cc1ccc(C(=O)CSc2ccc(-c3ccncc3)nn2)cc1	·	2.9%	-37.1%	-5.6%	1.3%	-2.6%
COc1ccccc1CNCc1cc(Br)ccc1OC	·	9.7%	63.1µM*	1.7%	2.9%	-13.5%
CC(C)C[C@H](NC(=O)c1[nH]cnc1C(=O)N[C@@H](Cc1ccccc1)C(=O)OCc1ccccc1)C(=O)OC(C)(C)C	-14.3%	·	27.3%	15.8µM*	12.8%	5.62µM*
Cc1ccsc1/C=N\NC(=O)c1cc(C(C)(C)C)[nH]n1	?	0.1%	-17.5%	20µM*	0.0%	10µM*
O=C(O)CSc1sc(=S)sc1SCC(=O)O	0.2%	-1.1%	79.4µM*	-5.5%	-0.8%[38.3 µM]	-18.5%
COc1ccc(C(CC(=O)O)NC(=O)Cc2ccccc2)cc1OC (stereo not drawn)	-4.2%	-1.0%	21.3%	-0.7%	1.3%	-3.0%
O=C(CCc1ccc(O)cc1)c1c(O)cc(O)cc1O	1.3%	-1.2%	50.1µM*!	-6.2%	0.1%	?
SMILES	ClpP mod	Epigenetic reg	Sfp PPTase inh	Gal4-VP16 FLuc	PINK1 modulator	RORg inh
CCOCCCNC(=O)CN1C(=O)c2c(c3ccccc3n2C)C1c1ccc(OC)cc1 (stereo not drawn)	31.6µM*	-1.8%	·	·	0.3%	·
COc1cccc(C(=O)Nc2nnc(C(C)C)s2)c1	-3.1%	-1.2%	14.9%	?	2.1%	8.91µM*
CCOc1ccc(-c2nonc2NC(=O)COc2ccc(C)c(C)c2)cc1OCC	1.3%	0.0%	·	·	8.3%	·
O=C(NNc1nc2cc3c(cc2s1)OCO3)c1ccccc1	0.9%	5.7%	?	?	-0.7%	5.01µM*
COc1ccc(/C=N/NC(=S)NC2CCS(=O)(=O)C2)cc1 (stereo not drawn)	0.8%	-0.9%	?	4.47µM*	0.9%	7.08µM*
CNC(=S)N/N=C(\C)c1ccc(Cl)s1	-5.3%	0.0%	4.7%	1.12µM*	-0.6%	0.398µM*
O=c1c(-c2cc(-c3ccccc3)nc3c2COc2ccc(Cl)cc2-3)coc2ccccc12	-0.1%	-1.1%	·	·	0.9%	·
COc1cc(CNc2cccc(C(=O)O)c2)cc(Br)c1OCC(=O)NC(C)(C)C	25.1µM*	0.0%	-5.5%	-8.0%	2.9%	?
O=C(NCC(c1ccco1)S(=O)(=O)c1cccs1)c1ccc(F)c(F)c1 (stereo not drawn)	-0.1%	6.3%	·	·	-0.9%	·
CCC(Sc1nc2ccccc2c2nc(-c3ccccc3)nn12)C(=O)Nc1cccc(OC)c1 (stereo not drawn)	-2.5%	?	·	·	0.0%	·
COc1ccccc1CN(Cc1nc2ccccc2c(=O)[nH]1)S(=O)(=O)c1ccc2ccccc2c1	-3.2%	-1.0%	-4.6%	-0.5%	·	?
COc1cnc(-c2ccccn2)nc1Sc1ccc(F)cc1	·	-0.5%	-5.5%	3.55µM*	-0.2%	-28.6%
O=C(NCCc1ccncc1)Nc1cccc(Cl)c1	1.6%	0.1%	0.9%	0.1%	1.6%	30.1%
S=C(c1ccc(-c2ccccc2Cl)o1)N1CCOCC1	0.5%	1.9%	14.1µM*	9.9%	·	20.5%
N/C(=N/OCc1cccc([N+](=O)[O-])c1)c1nonc1N	11.2µM*	-6.9%	?	1.5%	-2.9%	?
Fc1ccccc1-c1nc(NCCCN2CCOCC2)c2ccccc2n1	-5.0%	0.0%	14.6%	-7.2%	-0.1%	29.9%
CC1CC(=O)Nc2ccccc2N1 (stereo not drawn)	·	·	·	·	0.3%	·
Cn1cnnc1SCC(=O)Nc1ccc(C#N)cc1	-0.8%	0.0%	·	·	-1.9%	·
